# This is a sample that favours compounds with a hit; in the whole collection about 21% have one here.
# HCV inh – HCV inhibition. Huh7.5.1 HCVcc-Cre infection, luciferase reporter, 44 h. Potency, µM (doses to about 41.8 µM), without a hit: at the highest dose activity change, negative = inhibition, usual class: inhibitors. 340,000 tested, 3.4% active. AID 651820; further: potency means the concentration at half of the fitted maximal effect; on the % scale 0 is the no-effect control and ±100 the full control effect
#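 Compounds are dispensed onto cells plated 4 h earlier at 1,000 per well, with HCVcc-Cre virus (about 0.5 moi) added next. Following 44 h of culture, luminescent signal is measured for 15 sec after 15 min with substrate at room temperature.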
# Cycloheximide cs – affects cycloheximide protein synthesis inhibition readout, counter-screen | cell reporter, cycloheximide protein synthesis inhibition counterscreen | 300,000 tested, 12% active | max response, %; in the data active means max response mostly above about 13%, no sharp cut-off; inactive means mostly below about 14%; further: read at 38.3 µM for the half of the compounds with a filed dose; 0% is about no effect
# Pf growth 48h – P. falciparum growth inhibition at 48 hours (one generation). 310,000 tested, 5.9% active. P. falciparum luciferase growth in erythrocytes, 48 h. Potency, µM (highest dose often 28.7 µM), inactives show top-dose activity change, negative = inhibition, most hits filed as inhibitors; further: potency means the concentration at half of the fitted maximal effect; on the % scale 0 is the no-effect control and ±100 the full control effect
#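 First compound was added to culture medium, then infected red cells at 0.1% parasitemia and 2% hematocrit (final). After incubation at 37 C under 5% CO2, luciferase detection reagent was dispensed and light output recorded.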
# AMA1 RON2 block – AMA1-RON2 (P. falciparum) interaction inhibition; 360,000 tested, 0.2% active; Potency, µM (series often up to 58.2 µM), for the others: top-dose activity change, negative = inhibition, most hits filed as inhibitors; AlphaScreen AMA1-biotinylated RON2 peptide binding; AID 720542;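 further: potency means the concentration at half of the fitted maximal effect; 0% = vehicle wells and -100% = peptide control; nearly all actives have a fitted effect of over 45% in size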
#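 AMA1 (3D7) with his tag at 25 nM final met compounds first, then biotinylated RON2 peptide at 25 nM; detection used donor plus acceptor beads, 10 µg/mL apiece, read by AlphaScreen after 30 min at room temperature.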
# Shiga inhibitor – blocks Shiga toxin action in Vero cells; Vero cells, Shiga toxin protein synthesis inhibition reporter; inhibition, % at 38.7 µM; 290,000 tested, 9.2% active; AID 2315; in the data active means inhibition mostly above about 28%, no sharp cut-off; inactive means mostly below about 43%; further: 0% is about no effect
# Pf growth 96h – inhibits malaria parasite growth, 96 h; P. falciparum luciferase reporter growth, 96 h; Potency, µM (series often up to 28.7 µM), for the others: at the highest dose activity change, negative = inhibition, usual class: inhibitors; 320,000 tested, 6.9% active; further: potency means the concentration at half of the fitted maximal effect; on the % scale 0 is the no-effect control and ±100 the full control effect
#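 Delayed-death screen, second-generation endpoint: infected erythrocytes, 2% hematocrit, 0.05% parasitemia final; 96 hours at 37 C, 5% CO2; luciferase detection reagent; luminescence decrease equals reduced growth.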
# Starred values were filed as active, the others as inactive; ? = inconclusive; . = no result shown; ! = not confirmed by another sample; [ ] = remark or other dose. Unless noted, the call rests on the fitted dose curve; in most records, active means well fitted curve in the direction sought with a large enough effect; inconclusive means small, poorly fitted or top-dose-only effect, or another doubt; inactive means no such curve, though single readings can be large; an effect the other way counts as inactive or inconclusive.
SMILES,HCV inh,Cycloheximide cs,Pf growth 48h,AMA1 RON2 block,Shiga inhibitor,Pf growth 96h
COc1ccc([C@@H]2[C@@H]3C(=O)N(C(C)(C)C)C(=O)[C@@H]3[C@]3(Cc4ccccc4)C(=O)N(c4ccccc4)C(=O)N23)cc1,12%,.,?,10%,.,?
Cc1ccc(CCNC(=O)Cc2ccc(NC3=NC4CS(=O)(=O)CC4S3)cc2)cc1 (centres undefined),16%,1,20%,9%,-1,?
Cc1ccc(C(=O)Nc2ccc(S(=O)(=O)NCc3ccco3)cc2)cc1,?,38*,.,-6%,36*,13%
COc1ccc(OC)c(C(C)NC(=O)c2ccc(Br)cc2)c1 (centres undefined),-1%,-4,-1%,5%,4,111%
CCOc1ccc(Nc2nc(N3CCCC3)nc(N3CCN(c4ccc(OC)cc4)CC3)n2)cc1,2%,-1,?,-5%,-12,3%
O=[N+]([O-])c1ccc2nc(C(O)C(O)c3nc4ccc([N+](=O)[O-])cc4[nH]3)[nH]c2c1 (centres undefined),-3%,22*,3%,49%,.,?
CCOC(=O)N1CCC(N2C(=O)c3ccc(C(=O)NCc4ccc(F)cc4)cc3C2=O)CC1,1%,-5,46%,6%,-13,-3%
CCc1ccc(CNC(=O)Cc2ccc(NC(=O)C3=C(C)OCCS3)cc2)cc1,-27%,36*,126%,4%,57*,12µM*
COc1ccc(C(=O)COC(=O)c2cc([N+](=O)[O-])ccc2N2CCOCC2)c(OC)c1,1µM*,.,-8%,5%,.,2%
Cc1cc(OCCOCCNC(C)C)cc(C)c1Cl,?,-4,.,-28%,-13,5%
O=C(NCc1cccs1)C1CC(c2ccccc2O)=NO1 (centres undefined),-27%,27*,26%,12%,51*,.
COCCNC(=O)c1cccc(OC2CCN(Cc3cccc(C(C)=O)c3)CC2)c1,-26%,1,-10%,-6%,4,0%
O=C(Nc1nccc(-c2cccs2)n1)c1cccs1,?,31*,36%,-13%,67*,28%
CCCN1CCCc2cc(CN(CCCN3CCOCC3)C(=O)Nc3ccc(OCC)cc3)ccc21,-28%,5,.,27µM*,-14,5.9µM*
CC(O)c1nc2ccccc2n1Cc1nnc(-c2ccc(Cl)cc2)o1 (centres undefined),15%,21*,-15%,-7%,28,-17%[5.75 µM]
COc1ccc(NC(=O)Nc2cc(C)ccc2F)cc1OC,-12%,18*,47%,11%,41*,?
Cc1ccc(C2OC(=O)C=C2c2ccccc2)cc1 (centres undefined),12%,.,?,2%,.,0%
O=C(c1cc2ccccc2oc1=O)N(Cc1ccccc1)Cc1ccc2c(c1)OCO2,?,6,-14%,-14%,17,0%
COc1ccc(NC(=O)Cc2ccsc2)cc1S(=O)(=O)N1CCOCC1,9%,.,?,-8%,.,?
Cc1nc(N2CCN(S(=O)(=O)c3ccccc3C#N)CC2)c2c(-c3cccs3)csc2n1,10µM*,1,?,-13%,-3,?
CCN1C(=O)[C@H]2[C@@H](c3ccc(-c4ccc(F)cc4)c(OC)c3)N3CCCC[C@@]3(C(=O)OC)[C@H]2C1=O,?,.,.,-8%,.,.
Cc1ccc2[nH]c3c(c2c1)CN(C(C)C)CC3,10%,-4,10%,4%,-4,-2%
COC(=O)C[C@@H]1C[C@H]2c3cc(NC(=O)Nc4ccccc4F)ccc3O[C@H]2[C@H](CO)O1,.,.,.,-8%,.,.
COc1cccc(C(=O)Nc2cc(C(=O)NCc3ccc(C)cc3)ccc2N2CCC3(CC2)CC(c2cccc(Br)c2)=NO3)c1,2%,.,10µM*,-1%,.,-6%
O=S(=O)(c1ccc(NC(=S)NN=Cc2ccccc2O)cc1)N1CCCCC1,?,.,.,35%,.,.
SMILES,HCV inh,Cycloheximide cs,Pf growth 48h,AMA1 RON2 block,Shiga inhibitor,Pf growth 96h
C[n+]1ccccc1/C=C/c1ccc2ncccc2c1,-30%,27*,1.2µM*,0%,40*,?
O=C(Nc1cccnc1)c1cccc(S(=O)(=O)N2CCc3ccccc32)c1,?,5,10µM*,14%,-4,3.3µM*
COc1cc(CC(=O)NCCc2ccc(OCc3ccccc3)cc2)c([N+](=O)[O-])cc1OC,-22%,49*,4%,15%,55,.
Cc1ccccc1NC(=S)NC(=O)C1CCCCC1,0%,19*,?,50%,45,72%
CNc1cc(CSc2ccc(Cl)cc2)nc(C)n1,18%,47*,173%,0%,99*,180%
COc1ccccc1CNC(=O)COC(=O)c1n[nH]c2ccccc12,?,13,.,-21%,12,?
CC[C@]12c3[nH]c4ccc(Cl)cc4c3CCN1C(=O)[C@@H](CC(=O)NC/C=C(\C)CCC=C(C)C)C[C@@H]2C(=O)N1CCN(C(=O)C2CC2)CC1,22µM*,.,.,-28%,.,.
Cc1ccc(Cn2c(=N)c(C(=O)NC3CCCCC3)cc3c(=O)n4ccccc4nc32)cc1,3%,-2,4.1µM*,-1%,-3,2.9µM*
CC1CCCN(C(=O)COC(=O)c2cc([N+](=O)[O-])ccc2N2CCOCC2)C1 (centres undefined),32µM*,.,-22%,1%,.,-5%
CC(C)c1ccc(-c2nc(N3CCCCC3)[nH]c(=O)c2C#N)cc1,11%,-6,-23%,-2%,13,-12%
O=C(Nc1ccc(F)cc1)c1cc(-c2ccncc2)nc2c(Cl)cccc12,?,-1,2.1µM*,-10%,-5,22%
Cc1nc2ccc(-c3nc4ccccc4o3)cc2[nH]1,?,52*,168%,-3%,68*,?
CCOC(=O)C1(Cc2cccc(OC)c2)CCCN(CCO)C1 (centres undefined),3%,-2,-19%,1%,8,?
NS(=O)(=O)c1ccc(NC(=O)COC(=O)C2CCCCC2)cc1,15%,33*,6%,-8%,40*,39%
CC(C)(C)CN1CCC(n2nccc2NC(=O)c2ccccc2Cl)CC1,9%,10,-19%,-10%,-11,-13%
O=[N+]([O-])c1ccc(O)c([N+](=O)[O-])c1,?,.,.,0%,.,.
O=C1NN(c2ccccc2)C(=O)C1=Cc1ccccc1O,.,.,.,5%,.,.
CCCN(CCC)S(=O)(=O)c1ccc(C(=O)Nc2ccc(S(=O)(=O)Nc3nnc(CC)s3)cc2)cc1,10%,-1,12µM*,0%,-7,?

# Screening data: PubChem BioAssay, National Center for Advancing Translational Sciences (NCATS)
